High-throughput results as filed in PubChem BioAssay.
In the library only some 12% were active in any assay of this set; here they are far more common.
Pf growth 48h – Primary qHTS for delayed death inhibitors of the malarial parasite plastid, 48 hour incubation; P. falciparum luciferase growth in erythrocytes, 48 h; Potency, µM (series often up to 28.7 µM), usual class: inhibitors; hit rate 5.9% among 310,000
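Erythrocytes infected with P. falciparum carrying an integrated firefly luciferase reporter (2% hematocrit, 0.1% parasitemia final) were exposed to compounds in RPMI 1640 with 0.5% Albumax at 37 C, 5% CO2. Growth inhibition was scored as reduced luminescence.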
HCV inhibitor – qHTS Assay for Inhibitors of Hepatitis C Virus (HCV); Huh7.5.1 HCVcc-Cre infection, luciferase reporter, 44 h; Potency, µM (top dose mostly 41.8 µM), most hits filed as inhibitors; hit rate 3.4% among 340,000
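Cells seeded at 1,000/well and cultured 4 h, then compounds added followed by HCVcc-Cre virus (~0.5 moi). After 44 h further culture, luciferase substrate was added, plates held 15 min at room temperature, and luminescence read for 15 sec.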
AMA1 RON2 block – qHTS for Inhibitors of AMA1-RON; Towards Development of Antimalarial Drug Lead: Primary Screen. Potency, µM (series often up to 58.2 µM), hits mostly inhibitors. hit rate 0.2% among 360,000. AlphaScreen AMA1-biotinylated RON2 peptide binding. AID 720542, 2013; note: nearly all actives have a fitted effect of over 45% in size
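AMA1 (3D7) with his tag at 25 nM final met compounds first, then biotinylated RON2 peptide at 25 nM; detection used donor plus acceptor beads, 10 µg/mL apiece, read by AlphaScreen after 30 min at room temperature.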
Pf growth 96h – Primary qHTS for delayed death inhibitors of the malarial parasite plastid, 96 hour incubation; P. falciparum luciferase reporter growth, 96 h; Potency, µM (series often up to 28.7 µM), most hits filed as inhibitors; hit rate 6.9% among 320,000
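Delayed-death screen, second-generation endpoint: infected erythrocytes, 2% hematocrit, 0.05% parasitemia final; 96 hours at 37 C, 5% CO2; luciferase detection reagent; luminescence decrease equals reduced growth.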
NS1 function inh – qHTS Assay for Inhibitors of Influenza NS1 Protein Function | Potency, µM (top dose mostly 46.1 µM) | hit rate 0.4% among 270,000; calls by dose curve; note: actives are rising curves; nearly all actives have a fitted effect of over 50% in size
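Read-out: OD600 growth recovery of NS1-expressing budding yeast. Cells grown overnight at 30C in -URA glucose medium, washed, resuspended and diluted 1:100 in 2% galactose assay medium, pH 6.0. Same strain lacking NS1 served as positive control.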
SARS PLP yeast – qHTS of Yeast-based Assay for SARS-CoV PLP; S. cerevisiae expressing SARS-CoV PLpro, growth rescue; Potency, µM (doses to about 32.9 µM), most hits filed as activators; hit rate 0.19% among 330,000; AID 485353, 2010; calls by dose curve; note: nearly all actives have a fitted effect of over 55% in size
A number is an active result; – = inactive; ? = inconclusive; · = no result given; ! = not confirmed by another sample; [ ] = dose if it differs, or a comment. Unless noted, calls come from the whole dose curve; as a rule, active = well fitted curve in the direction sought with a large enough effect; inconclusive = small, poorly fitted or top-dose-only effect, or another doubt; inactive = no such curve, though single readings can be large; an effect the other way counts as inactive or inconclusive.

SMILES	Pf growth 48h	HCV inhibitor	AMA1 RON2 block	Pf growth 96h	NS1 function inh	SARS PLP yeast
Fc1ccc(-n2cc(-c3ccccc3)c3c(N4CCOCC4)ncnc32)cc1	–	?	–	?	·	–
CCCNC(=O)C1(C)CCN(C(=O)c2ccc3sccc3c2)C1 (centres undefined)	·	·	–	·	·	·
c1cc2c(c(NCc3ccncc3)c1)CCCC2	10µM	?	–	·	–	–
CCc1ccc(CN(C)C(=O)c2cc(COc3cccc4cnccc34)on2)cc1	?	7.94µM	–	–	–	–
O=C(NC(=S)Nc1cccc([N+](=O)[O-])c1)c1ccco1	–	–	–	8.3µM	–	–
COc1ccccc1-c1cccc([C@@H]2C[C@H]3[C@H](CON3C)CN2C(=O)C(C)(C)C)c1	·	–[8.37 µM]	–	·	·	·
CN(C[C@H](CC1CCCCC1)N(C[C@H](Cc1ccccc1)N(CCc1ccccc1)N=O)N=O)N=O	13µM	–	–	?	–	–
CN1C(=O)C(C)(C)c2cc(S(=O)(=O)N3CCCC(C(=O)NCc4ccccc4Cl)C3)ccc21 (centres undefined)	?	?	–	?	–	–
O=C(c1ccco1)N1CCN(C2CC(=O)N(c3ccc(F)c(Cl)c3)C2=O)CC1 (centres undefined)	–	–	–	–	–	–
Cc1[nH]n(C(C)(C)C)c(=O)c1Sc1ccccc1	–	–	–	12µM	–	–
O=C(NCC(c1ccco1)N1CCOCC1)c1ccc(Cl)cc1 (centres undefined)	–	–	–	–	·	–
CC(C)OC(=O)c1ccc2ccc(-c3ccccc3)nc2c1	·	·	–	·	·	·
COc1cccc(OC)c1C(=O)NCC12CC3CC(C1)CC(CNC(=O)c1c(OC)cccc1OC)(C3)C2	–	–	–	3.29µM	–	–
Cc1ccc(C(=O)c2coc3c2C(=O)C(=O)c2ccccc2-3)cc1	·	?	–	–	–	–
CCOc1cc(CNCCN2CCOCC2)ccc1OCc1ccccc1Cl	?	2.8µM	–	?	·	–
Cc1onc(C(=O)N2CCC(Cc3ccccc3)CC2)c1[N+](=O)[O-]	?	?	–	?	–	–
Cc1cc(Nc2c(C)cccc2C)n2nc(C)nc2n1	·	–	–	?	–	–
CC(C)C1O/C(=N/C(=O)Nc2ccc(Cl)c(Cl)c2)NC1=O (centres undefined)	12µM	?	–	?	–	–
O=C(N/N=C/c1ccc[nH]1)c1c[nH]c2ccccc12	–	0.891µM	–	–	–	–
Cc1ccc(N2C(=O)C3CCCN3C2=S)c(C)c1 (centres undefined)	?	–	–	?	·	–
CCCn1c(SCC(=O)Nc2ccccc2N2CCCCC2)nc2c1c(=O)n(C)c(=O)n2C	?	10µM!	–	–	–	–
CC(=O)Nc1ccc(NC(=O)c2c([N+](=O)[O-])cnn2C)cc1	–	–	–	?	–	–
CCOC(=O)N/N=C/c1ccc(N2CCOCC2)s1	2.62µM	–	–[11.6 µM]	–	–	–
CCOC(=O)C1=C(C)n2c(s/c(=C/c3cccc([N+](=O)[O-])c3)c2=O)=NC1c1ccc(O)c(OC)c1 (centres undefined)	2.9µM	8.9µM	–	·	–	–
Cc1ccc2cc(CCNC(=O)c3ccc(S(=O)(=O)N4CCOCC4)cc3)c(=O)[nH]c2c1	?	·	–	13µM	–	?
SMILES	Pf growth 48h	HCV inhibitor	AMA1 RON2 block	Pf growth 96h	NS1 function inh	SARS PLP yeast
COc1ccccc1C#CC1=CC(=O)C[C@H](c2ccc(F)cc2)C1	·	·	–	·	·	·
COCC(=O)OC1CCn2c1nc1c2C(=O)C(C)=C(NC(C)=O)C1=O (centres undefined)	·	14.1µM	–	·	·	·
CC(C)c1onc(C(=O)N2CCN(c3ccc(F)cc3)CC2)c1[N+](=O)[O-]	?	–	–	?	–	–
O=C1c2ccccc2CN1Cc1ccccc1	–	–	–	–	–	–
O=C(Nc1ccc(CN2CCOCC2)cc1)c1ccc(-c2cccc([N+](=O)[O-])c2)o1	?	32µM	–	2.6µM	–	–
COC(=O)/C=C/C(=O)N1CCN(c2ccccc2)CC1	–	–	–	?	–	–
COc1ccc(N2C(=O)CC3(CCCC3)CC2=O)cc1	–	–	–	6.57µM	–	–
CC(C)(C)Nc1c(-c2ccc(O)cc2)nc2ccc(Cl)cn12	10µM	–	–	–	–	–
